According to ChEMBL document CHEMBL4513216, “Probing the Open Global Health Chemical Diversity Library for Multistage-Active Starting Points for Next-Generation Antimalarials” (ACS Infect Dis, 2020):
Screen size: about 65,000 compounds; about 2,100 (3.2%) showed an effect of 50% or more. The median lay at about -52%. Many of the other results were omitted from the sample, so strong results are more common in it than they were.

The compounds below were run on Plasmodium falciparum (assay: Screen against P. falciparum Asexual Blood Stage (ABS), at 5uM). Conditions: tested at 5 uM.
Format: functional, Dd2

Q: Which INHIBITION does the source give for `O=C(Nc1ccccc1)C1=NOC2(CCCNC2)C1` (stereo unspecified) here?
A: -22.7%

Q: With `O=C(Cc1c(F)cccc1F)N1CCN(CC(=O)N2CCCC2)CC1` as the compound, how does the INHIBITION read?
A: -130%

Q: `Cc1cc(CN2CCC(C3CCN(CCc4ccccc4)CC3)C2)[nH]n1` (stereo unspecified) was tested. Which INHIBITION did it give?
A: 93.5%

Q: With `CCN(CC)CCN1CCO[C@H]2[C@@H](OCc3ccncc3)CC[C@@H]21` as the compound, how does the INHIBITION read?
A: -18.1%

Q: `Cc1ccc(-c2ccc(C3CNCCO3)nc2)cc1` (stereo unspecified) was tested. Which INHIBITION did it give?
A: 83.5%

Q: For `OCCN1CCOC2(CCCN(c3ncccn3)C2)C1` (stereo unspecified), which INHIBITION is on record?
A: -14.1%

Q: Which INHIBITION does the source give for `Cc1noc(C)c1CN1CCO[C@H]2CN(Cc3cnn(C)c3)C[C@H]21` here?
A: 13.9%

Q: For `CCNC(=O)C(C)NC(=O)c1cnc(-c2ccc(C)cc2C)s1` (stereo unspecified), which INHIBITION is on record?
A: 71.5%

Q: For `CCS(=O)(=O)NC[C@]12COC[C@H]1CN(Cc1cccnc1OC)C2`, which INHIBITION is on record?
A: -27.6%

Q: For `CCNC(=O)c1cn(C(C)(C)C)c2ncccc12`, which INHIBITION is on record?
A: 5.57%

Q: With `Cc1cccc(CN2C[C@@H]3COC[C@]3(COCC(=O)N(C)C)C2)n1` as the compound, how does the INHIBITION read?
A: -104%

Q: `COc1ccc(Cl)cc1CC(=O)N1CCN(CC(C)(C)O)CC1` was tested. Which INHIBITION did it give?
A: -155%

Q: Which INHIBITION does the source give for `CN(CCO)Cc1cc(Cl)ccc1OCC(O)CN1CCCCCC1` (stereo unspecified) here?
A: 81.5%

Q: How did the INHIBITION turn out when `COCCN(C)Cc1cc(Cl)ccc1OCC(O)CN1CCCCCC1` (stereo unspecified) was run?
A: 83.9%

Q: How did the INHIBITION turn out when `CN(CCCO)Cc1cc(Cl)ccc1OCC(O)CN1CCCCCC1` (stereo unspecified) was run?
A: 90.7%

Q: For `CCC(O)CN1CCN(C(=O)Cc2cc(Cl)ccc2OC)CC1` (stereo unspecified), which INHIBITION is on record?
A: -17.7%

Q: `Cn1cc(C2SCC(=O)Nc3c2c(=O)[nH]n3C2CCOCC2)cn1` (stereo unspecified) was tested. Which INHIBITION did it give?
A: -57.4%

Q: How did the INHIBITION turn out when `O=C1CSC(c2ccccc2)c2c(n(C3CCOCC3)[nH]c2=O)N1` (stereo unspecified) was run?
A: -34.2%

Q: With `c1cc([C@H]2C[C@@H]3CCN(Cc4nccs4)C[C@H]3O2)ncn1` as the compound, how does the INHIBITION read?
A: -99.9%

Q: For `Cc1noc([C@H]2C[C@H]3OCC[C@H]3N(Cc3ccncc3)C2)n1`, which INHIBITION is on record?
A: -164%

Q: For `CCCn1nc(C)c(-c2cncn2CC2(N(C)C)CCC(C)CC2)c1C` (stereo unspecified), which INHIBITION is on record?
A: 70.3%

Q: With `CC(C)Oc1ncnc2c1CCN(Cc1ccc(F)cc1)CC2` as the compound, how does the INHIBITION read?
A: 70.8%

Q: `CC(c1ccc(F)cc1)N1CCN(Cc2ccc(C#N)cc2)CC1` (stereo unspecified) was tested. Which INHIBITION did it give?
A: -14.8%

Q: With `O=C1[C@H]2CN(Cc3ccc(F)cc3)C[C@H]2CN1c1cncnc1` as the compound, how does the INHIBITION read?
A: 2.38%

Q: How did the INHIBITION turn out when `Cn1cnc(S(=O)(=O)N2CC3(CCN(Cc4ccncc4)C3)C2)c1` was run?
A: -29.2%

Q: `COCc1cncc2c1CCN(Cc1cnn(C)c1)C2` was tested. Which INHIBITION did it give?
A: -135%

Q: How did the INHIBITION turn out when `c1ccc(O[C@H]2CO[C@@]3(CCCN(Cc4nccs4)C3)C2)nc1` was run?
A: -90.3%

Q: For `Cc1ccccc1CC1(CO)CCCN(c2ncncc2C(C)C)C1` (stereo unspecified), which INHIBITION is on record?
A: 85%

Q: `CCS(=O)(=O)N1CCOC2(CCCN(Cc3ccccn3)C2)C1` (stereo unspecified) was tested. Which INHIBITION did it give?
A: -69.2%

Q: `CN(C)C(=O)CN1CC[C@@H]2O[C@@H](COCc3cccnc3)CC[C@@H]21` was tested. Which INHIBITION did it give?
A: -71.1%

Q: With `Cc1nn(C)cc1C1=NS(=O)(=O)N(C)C(C(=O)Nc2ccc(Cl)cc2)=C1` as the compound, how does the INHIBITION read?
A: 83.4%

Q: `Cc1nn(C)cc1C1=NS(=O)(=O)N(C)C(C(=O)Nc2ccc(Br)cc2)=C1` was tested. Which INHIBITION did it give?
A: 90%

Q: `c1ccc(OC[C@H]2CCC[C@]23CN(Cc2nccs2)CCO3)nc1` was tested. Which INHIBITION did it give?
A: 6.16%

Q: Which INHIBITION does the source give for `CCCC12CN3CC(C)(CN(C1)C3c1[nH]c(=O)[nH]c(=O)c1C)C2=O` (stereo unspecified) here?
A: -167%

Q: Which INHIBITION does the source give for `Cc1noc(C)c1CN1CC[C@H]2OCC[C@@]2(C(=O)N(C)C)C1` here?
A: -41.2%

Q: Which INHIBITION does the source give for `COc1cc(C2(C(=O)NCCn3ccnc3)CCCC2)ccc1C` here?
A: 50%

Q: For `COCCNC(=O)C1(c2ccc(C)c(OC)c2)CCCC1`, which INHIBITION is on record?
A: 6.63%

Q: How did the INHIBITION turn out when `Cc1cc(C)c(N(CC(O)CNCc2ccccc2)S(C)(=O)=O)c(C)c1` (stereo unspecified) was run?
A: 70.4%

Q: How did the INHIBITION turn out when `COCCOc1ccccc1CNCC1COC2(CCCC2)O1` (stereo unspecified) was run?
A: 74.3%

Q: For `CN(C)c1nc(N)nc(CN2CCC(c3ccccc3)CC2)n1`, which INHIBITION is on record?
A: 80.4%

Q: How did the INHIBITION turn out when `CCN1CCC(c2cncc(N(C)C)n2)CC1` was run?
A: -163%

Q: How did the INHIBITION turn out when `O=C(N1CCCO1)[C@]12COC[C@H]1CN(Cc1cccnc1)C2` was run?
A: -58.8%

Q: How did the INHIBITION turn out when `Cc1ccc(N2CCO[C@H]3CN(Cc4ccc(F)cc4)C[C@H]32)nn1` was run?
A: -3.71%

Q: With `Cc1nc(N2C[C@H]3CC[C@@H](C2)N3)nc2cc(S(C)(=O)=O)ccc12` as the compound, how does the INHIBITION read?
A: -46.7%

Q: `CCN(CC)CCN(C)c1nc(-c2ccc(Cl)cc2)nc2c1CNC2` was tested. Which INHIBITION did it give?
A: 88.3%

Q: `Cc1nccn1CCN(C)c1nc(-c2ccc(Cl)cc2)nc2c1CNC2` was tested. Which INHIBITION did it give?
A: 70.5%

Q: With `CCN1C[C@H]2[C@@H](C1)N(S(=O)(=O)c1cccnc1)CC[C@H]2OC` as the compound, how does the INHIBITION read?
A: -40.3%

Q: With `NC(=O)CCC1CCCN(c2ccnc3cc(F)ccc23)C1` (stereo unspecified) as the compound, how does the INHIBITION read?
A: 83.4%

Q: How did the INHIBITION turn out when `Cc1noc(C)c1CN1CC[C@H]2OCC[C@@]2(C(=O)NCC2CC2)C1` was run?
A: -139%

Q: With `CN(C)Cc1cncc2c1CCN(C1CCOCC1)C2` as the compound, how does the INHIBITION read?
A: -179%

Q: How did the INHIBITION turn out when `O=C(N[C@H]1CN[C@H]2CCCO[C@H]21)c1cscn1` was run?
A: -37.2%
